Rab9 promoter act: activators of Rab9 promoter; Huh7 Rab9 promoter-luciferase reporter, luminescence, 24 h; Potency, µM (titrated, usually from 9.22 µM), without a hit: at the highest dose activation, negative = inhibition, usual class: activators; actives 2.8% (n = 320,000); AID 485297; further: % of control where 0% means no effect; nearly all actives have a fitted effect of over 60% in size
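Luminescence from Amplite-detected luciferase (10 minutes, ambient) reports Rab9 promoter activation. Before that, stable Rab9-luciferase Huh7 cells (1500/well, reduced-serum OP-MEM I plus 10% FBS) were exposed to compound for 24 hours at 37C.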
NPC1 promoter act: NPC1 promoter activation. actives 2.4% (n = 320,000). Potency, µM (series often up to 9.22 µM), inactives show top-dose activation, most hits filed as activators. Huh7 NPC1 promoter luciferase reporter, 24 h. AID 485313; further: % of control where 0% means no effect; nearly all actives have a fitted effect of over 60% in size
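In 1536-well qHTS, Huh7 cells harboring an NPC1 promoter–luciferase construct received compound for 24 h; activation was quantified by luminescence following luciferase reagent addition.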
FLuc modulator: firefly luciferase modulation, counter-screen for miR-21 project; P08659; purified FLuc, Km substrates, luminescence inhibition; Potency, µM (series often up to 57.5 µM), inactives show top-dose activity change, negative = inhibition, actives largely listed as inhibitors; actives 6.9% (n = 360,000);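 further: plate controls were vehicle for no effect and reference inhibitor for full effect; nearly all actives have a fitted effect of over 55% in size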
Target sequence (P08659 whole entry, looked up): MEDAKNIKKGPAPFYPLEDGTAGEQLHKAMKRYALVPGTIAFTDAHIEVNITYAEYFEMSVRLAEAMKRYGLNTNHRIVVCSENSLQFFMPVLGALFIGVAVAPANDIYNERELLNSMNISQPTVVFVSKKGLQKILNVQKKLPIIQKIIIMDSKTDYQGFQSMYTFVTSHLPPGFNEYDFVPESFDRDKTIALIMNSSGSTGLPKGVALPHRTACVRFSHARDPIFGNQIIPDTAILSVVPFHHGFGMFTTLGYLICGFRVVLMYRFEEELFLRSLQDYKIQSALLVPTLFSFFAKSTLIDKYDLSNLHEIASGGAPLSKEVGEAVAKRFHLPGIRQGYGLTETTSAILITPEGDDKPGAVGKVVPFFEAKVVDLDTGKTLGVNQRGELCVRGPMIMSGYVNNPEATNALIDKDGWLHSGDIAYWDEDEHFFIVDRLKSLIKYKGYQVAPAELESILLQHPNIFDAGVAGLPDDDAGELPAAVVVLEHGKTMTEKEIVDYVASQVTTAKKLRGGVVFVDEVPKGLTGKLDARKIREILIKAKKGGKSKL
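Biochemical qHTS of compounds, final roughly 60 µM downward over six points, against 10 nM purified firefly luciferase using Km concentrations of substrates (10 uM D-luciferin, 10 uM ATP) in Tris acetate pH 7.5 buffer; luminescence output.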
SMN2 splice up: enhancers of SMN2 splice variant expression; HEK293 SMN2-luciferase splicing reporter, luminescence, 30-36 h; Potency, µM (series often up to 46.1 µM), without a hit: top-dose activity change, positive = activation, usual class: activators; actives 2.8% (n = 210,000); AID 1458; further: % of control where 0% means no effect; nearly all actives have a fitted effect of over 55% in size
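HEK293 cells carry an SMN2 minigene-luciferase reporter in which exon 7 inclusion puts luciferase in frame. Cells were seeded at 2000 cells/well, attached for 10-12 hours, then exposed to compounds for 30-36 hours at 37C before ONE-Glo luminescence.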
ELG1 genotox: genotoxicity induction in ELG1-luciferase HEK293T cells. HEK293T ELG1-luciferase reporter, luminescence, 16 h. actives 1.3% (n = 330,000). Potency, µM (highest dose often 46 µM), inactives show top-dose activity change, positive = activation, usual class: activators. AID 504466; further: % of control where 0% means no effect; nearly all actives have a fitted effect of over 60% in size
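ELG1-luciferase HEK293T cells, 2,000/well; compound pinned in; 16 hr, 37 °C, 5% CO2; ONE-Glo, 30 min RT; luminescence on CCD imager.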
Numbers without * were called inactive; u = inconclusive; x = not tested or not shown; [ ] = remark or other dose. Most compounds without a hit are left out; they make up all but 7.4% or so of the library. The call rests on the fitted dose curve; in most records, active means well fitted curve in the direction sought with a large enough effect; inconclusive means small, poorly fitted or top-dose-only effect, or another doubt; inactive means no such curve, though single readings can be large; an effect the other way counts as inactive or inconclusive. Potency means the concentration at half of the fitted maximal effect.

SMILES	Rab9 promoter act	NPC1 promoter act	FLuc modulator	SMN2 splice up	ELG1 genotox
C/C(N)=C(/C#N)C(=O)CSc1nnc(Nc2cccc(C)c2C)s1	u	u	16.9µM*	u	15.1%
Cc1ccc2[nH]c3c(NCc4ccccc4)ncnc3c2c1	1.6%	11.3%	23.9µM*	x	-1.2%
COc1ccc(NC(=O)N2CCCC3(CCN(S(C)(=O)=O)CC3)C2)cc1	x	x	x	0.7%	x
C/C(=N\Nc1nncc2ccccc12)c1ccc(O)cc1	0.708µM*	1.26µM*	0.953µM*	x	28.4%
COc1ccc(C(=O)NNc2ncnc3c2cnn3-c2cccc(Cl)c2)cc1OC	x	x	3.2%	x	x
CC1=C(C(=O)Nc2cc(C)cc(C)c2)C2(CCCCC2)OC1=O	x	x	-4.5%	3.8%	x
Cc1cccc(CC(=O)N2CC(=O)Nc3ccc(C)cc3C2c2ccc(F)cc2)c1 (stereo not drawn)	x	x	4.1%	11.1%	x
Cc1cc(NC(=O)c2ccc(Cl)cc2)ccc1NC(=O)c1ccccc1Cl	15.8%	4.1%	12µM*	x	-6.0%
Nc1cc(=O)[nH]c(SCC(=O)Nc2nnc(-c3ccccc3)s2)n1	13.9%	7.6%	23.9µM*	19.6%	7.0%
Cc1ccc(Cl)cc1	x	x	x	-7.7%	x
Clc1ccc(CSc2ncn(-c3ccccc3)n2)cc1	2.4%	1.8%	-28.6%	16.1%	1.7%
COc1ccc(CCNC(=O)c2nc(SCc3ccc(C)cc3)ncc2Cl)cc1OC	x	x	-3.5%	4.1%	x
CCOC(=O)C1CCN(C(=O)/C=C/c2ccc(OC)cc2)CC1	0.316µM*	0.708µM*	7.57µM*	6.31µM*	4.11µM*
COc1ccc(NC(=O)c2ccc3c(c2)n(C)c(=O)n3C)cc1	-10.6%	-5.0%	u	u	u
O=C(O)CCCCCNC(=O)Nc1ccc2c(c1)OCCO2	-32.5%	-0.5%	9.53µM*	x	5.0%
Cc1ccc(N=Nc2c(N)nn(-c3ccccc3)c2N)cc1	u	u	6.01µM*	10µM*	u
C/C(=N/NC(=O)c1ccc2nc[nH]c2c1)c1cccs1	1.41µM*	2µM*	10.7µM*	11.2µM*	u
COc1ccc(CNC(=O)c2cc3oc4ccccc4c3n2C)cc1OC	x	x	-11.7%	u	x
CCCCNC(=O)c1ccc2c(c1)S(=O)(=O)c1ccccc1C2=O	-5.4%	-4.3%	15.1µM*	x	11.0%
CNC(=S)Nc1ccc(-c2nc3ccc(C)cc3s2)cc1	0.398µM*	0.794µM*	1.35µM*	11.2µM*	u
CCCCNc1c(-c2ccc(-c3cccc(Cl)c3)cc2)nc2ccccn12	3.98µM*	u	10.7µM*	x	-0.5%
Cn1c(C(=O)NCC2CCCO2)cc2oc3ccccc3c21 (stereo not drawn)	1.58µM*	2.82µM*	13.5µM*	6.1%	u
Cc1nn(-c2ccccc2)c(Cl)c1/C=N/Nc1nc2ccccc2[nH]1	0.447µM*	0.562µM*	0.477µM*	x	2.59µM*
NC(=O)c1cc(-c2ccccc2)nc2ccc(Br)cc12	1.7%	1.6%	5.2%	x	6.3%
O=C(O)Cc1sc(N/N=C\c2ccccc2)nc1-c1ccccc1	11.8%	6.5%	23.9µM*	16.1%	0.5%
SMILES	Rab9 promoter act	NPC1 promoter act	FLuc modulator	SMN2 splice up	ELG1 genotox
O=C(O)c1ccc(-c2ccc(-c3ccccc3)cc2)s1	0.001µM*	3.98e-05µM*	0.0757µM*	x	u
COC(=O)c1cn[nH]c1NC(=S)Nc1ccc(C)cc1Cl	0.562µM*	0.398µM*	0.379µM*	15.9%	0.581µM*
CC(=O)c1cc2ccc(O)cc2oc1=O	-6.8%	0.3%	-0.2%	x	2.0%
C=CCCCCCCCCCCCc1ccco1	x	x	x	0.1%	x
Cc1cc(C(=O)COC(=O)CC2Sc3ccccc3NC2=O)c(C)n1-c1ccccc1 (stereo not drawn)	18.0%	14.6%	6.01µM*	-8.7%	8.1%
Cc1cc(=O)[nH]c(SCC(=O)Nc2nnc(CC(C)C)s2)n1	-1.4%	0.1%	3.2%	-18.7%	-1.1%
COc1cc(C(=O)N/N=C/c2ccccn2)cc(OC)c1OC	-4.0%	-21.6%	2.8%	-15.8%	-3.3%
COCC(C)n1c(C)cc(C(=O)CSc2nnnn2-c2ccc(O)cc2)c1C (stereo not drawn)	10.0%	5.6%	21.3µM*	0.5%	2.7%
Cc1nn(C)cc1CN(C)C(=O)c1cc(-c2ccccc2)nc2ccc(Br)cc12	14.8%	2.4%	21.3µM*	-11.1%	-12.4%
COc1ccc(NC(=O)/C=C/c2ccco2)cn1	3.98µM*	3.16µM*	21.3µM*	12.6µM*	u
Cc1ccc(NC(=O)c2noc3c2CCC3)cc1C	0.631µM*	3.16µM*	2.39µM*	2.82µM*	u
O=[N+]([O-])c1cc(Cl)ccc1NCCNS(=O)(=O)c1ccccc1	-3.3%	1.5%	26.9µM*	-19.7%	1.2%
Cc1c2cnn(CC(=O)Nc3cccc(C(F)(F)F)c3)c(=O)c2c(C)n1Cc1ccccc1Cl	x	x	-11.6%	5.9%	x
CC(/C=N/NC(=O)c1ccco1)=C\c1ccccc1	0.355µM*	0.562µM*	2.39µM*	2.51µM*	2.31µM*
Cc1ccc(NC(=O)/C(C#N)=C/c2ccc(C)o2)cc1	x	x	1.9µM*	7.08µM*	x
CC1(C)CC(=O)C(N=Nc2c(Cl)cc(Cl)cc2Cl)=C(O)C1	-1.1%	9.0%	u	-10.6%	13.6%
CCOc1ccc(-c2[nH]ncc2-c2ccccc2)c(O)c1	2.0%	-3.8%	1.0%	x	0.1%
COc1ccc(NC(=O)Nc2cccnc2)c(OC)c1	-2.0%	0.9%	-10.2%	7.2%	2.8%
Cc1cc(F)ccc1NC(=O)C(C(C)C)N1Cc2ccccc2C1=O (stereo not drawn)	x	x	-3.1%	x	x
COc1nc(-c2ccccc2)ccc1-c1noc(-c2ccccc2F)n1	u	u	5.36µM*	28.6%	u
CCCc1noc(-c2ccc(N3CCCCC3)c([N+](=O)[O-])c2)n1	x	x	4.1%	x	x
Cc1c(C(=O)Nc2nnc(C3CC3)s2)oc2ccccc12	2.24µM*	3.55µM*	4.78µM*	x	u
Fc1ccc(-n2nnc(-c3cnc4ccccc4c3)n2)cc1	0.1µM*	u	0.135µM*	x	0.231µM*
O=C(c1ccc(NC(=O)C2(c3ccccc3)CCCC2)cc1)N1CCOCC1	-0.6%	-1.0%	-2.7%	x	-4.5%
Cc1ccc(NC(=O)N2CCc3ccccc3C2)cc1C	3.16µM*	2.82µM*	8.49µM*	x	u
Cc1ccc(C(=O)NCCc2c[nH]c3ccccc23)c(C)c1	3.16µM*	1.58µM*	6.75µM*	x	9.0%
O=C(Cn1c(=O)n(Cc2ccco2)c(=O)c2oc3ccccc3c21)Nc1ccc(F)c(Cl)c1	x	x	-12.4%	x	x
COc1ccc(-c2nc3c(c4c2C[C@H](c2ccccc2)OC4)CN(C(=O)NCCc2c[nH]c4ccccc24)CC3)c(C)c1	x	x	x	-1.4%[9.22 µM]	x
C=CCNc1nnc(Cl)c2ccccc12	-4.7%	-0.9%	-1.9%	-32.1%	-0.5%

Assay outcomes: PubChem BioAssay, National Center for Advancing Translational Sciences (NCATS)
